# For some assays here: Potency and affinity values are given separately. Calls of active or inactive are those of the source. A call without a number means that no potency is given here.
# Columns and labels:
# [1] = Ebola virus entry assay, blue channel fluorescence
# [2] = Ebola virus entry cell assay, ratio channel
# [3] = Ebola virus entry assay, reporter ratio channel; AC50: Channel type: primary unless noted; outcome: Channel type: primary unless noted
# [4] = Ebola virus entry assay, blue channel (ratio component)
structure (smiles),measurement,setting,value
CC(=O)S[C@@H]1CC2=CC(=O)CC[C@]2(C)[C@H]2CC[C@@]3(C)[C@@H](CC[C@@]34CCC(=O)O4)[C@H]12,outcome,[1],inactive
same,outcome,[2],inactive
CCOc1ccccc1OCC1CNCCO1 (stereo not given),outcome,[3],inactive
same,outcome,[4],inactive
CN(C)[C@@H]1C(=O)C(C(N)=O)=C(O)[C@@]2(O)C(=O)C3=C(O)c4c(O)cccc4C[C@H]3C[C@@H]12,AC50,[3],17.8 µM (active)
same,outcome,[4],inactive
CN1Cc2cc(C(=O)N3CCC(C4CCNCC4)CC3)ccc2NC(CC(=O)O)C1=O (stereo not given),outcome,[3],inactive
same,outcome,[4],inactive
O=C(NCC(O)CO)c1c(I)c(C(=O)NCC(O)CO)c(I)c(N(CCO)C(=O)CO)c1I (stereo not given),outcome,[3],inactive
same,outcome,[4],inactive
COC(=O)[C@@H]1[C@H]2C[C@H]3c4[nH]c5ccccc5c4CCN3C[C@@H]2CC[C@@H]1O,outcome,[3],inactive
same,outcome,[4],inactive
Cc1cc(C(C#N)c2ccc(Cl)cc2)c(Cl)cc1NC(=O)c1cc(I)cc(I)c1O (stereo not given),outcome,[3],inactive
same,outcome,[4],inactive
Cc1c(N)nc([C@H](CC(N)=O)NC[C@H](N)C(N)=O)nc1C(=O)N[C@H](C(=O)N[C@H](C)[C@@H](O)[C@H](C)C(=O)N[C@H](C(=O)NCCc1nc(-c2nc(C(=O)NCCCCN=C(N)N)cs2)cs1)[C@@H](C)O)[C@@H](O[C@@H]1O[C@@H](CO)[C@@H](O)[C@H](O)[C@@H]1O[C@H]1O[C@H](CO)[C@@H](O)[C@H](OC(N)=O)[C@@H]1O)c1cnc[nH]1,outcome,[1],inactive
same,outcome,[2],inactive
O=P(O)(O)C(Sc1ccc(Cl)cc1)P(=O)(O)O,outcome,[1],inactive
same,outcome,[2],inactive
CC(=O)OCC(=O)[C@@]1(OC(C)=O)[C@@H](C)C[C@H]2[C@@H]3C[C@H](F)C4=CC(=O)C=C[C@]4(C)[C@@]3(F)[C@@H](O)C[C@@]21C,outcome,[3],inactive
same,outcome,[4],inactive

# — PubChem BioAssay (NCATS)
